From PubChem BioAssay (Tox21) come the findings set out here.

Unmarked numbers belong to inactive results. Active and inactive are the calls of the source. Calls follow the shape of the full dose curve.
% is scaled to controls: 0 for no effect and ±100 for the full control effect; potency is read from the fitted curve at half-maximal effect.

Gonadotropin-releasing hormone receptor (Homo sapiens), sequence (P30968 whole entry, looked up): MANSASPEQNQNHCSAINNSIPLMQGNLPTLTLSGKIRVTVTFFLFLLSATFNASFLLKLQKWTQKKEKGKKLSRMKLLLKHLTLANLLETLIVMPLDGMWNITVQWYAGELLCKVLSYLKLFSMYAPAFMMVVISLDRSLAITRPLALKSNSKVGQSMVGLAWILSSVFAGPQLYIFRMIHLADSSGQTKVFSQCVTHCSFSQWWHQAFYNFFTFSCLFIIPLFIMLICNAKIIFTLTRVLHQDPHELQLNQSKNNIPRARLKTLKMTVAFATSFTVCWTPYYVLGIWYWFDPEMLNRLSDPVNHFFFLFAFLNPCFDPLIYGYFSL

This experiment addresses Gonadotropin-releasing hormone receptor (Homo sapiens) (UniProt P30968). Description: Human gonadotropin-releasing hormone receptor (GnRHR) small molecule agonists, calcium flux assay in GnRHR-HEK293 cells (AID 1920063). Also: nearly all actives have a fitted effect of over 35% in size. The note with it: calcium flux fluorescence, agonist mode; series mostly up to 57.6 µM; activity change: at the top concentration. An excerpt:
National Center for Advancing Translational Sciences [NCATS]
Division of Preclinical Innovation [DPI]
U.S. Environmental Protection Agency [EPA]
National Institutes of Environmental Health Sciences [NIEHS]
National Toxicology Program [NTP]
U.S. Food and Drug Administration [FDA]
Gonadotropin-releasing hormone receptor (GnRHR) is a G-protein-coupled receptor (GPCR) and acts (through phospholipase C) to increase intracellular inositol trisphosphate and then release intracellular calcium stores. Cell-based GnRHR-Hek293 calcium influx assay is using HEK293 cells that have been genetically engineered to express the human GnRHR, which activity can be measured by calcium signaling. A compound/drug can activate (agonist) GnRHR that can be monitored by levels of intracellular calcium.
GnRHR-HEK293 cells developed by Codex Corp contain human GnRHR reporter gene, which was stably integrated into HEK 293 cells. The compound activation can be detected by fluorescence intensity via calcium flux assay. This cell line has been used to screen the Tox21 10K compound library to identify GnRHR agonists.
GnRHR-Hek293 cells were dispensed at 1500cells/4uL/well in 1536-well black wall/clear bottom plates using a multidrop dispenser. After the assay plates were incubated at a 37 C/5% CO2 incubator for 18 hours, 4 uL of Calcium Dye Solution was added to each well. The plates were incubated at 37 C for 1 hour. For agonist mode, 23 nL of compounds dissolved in DMSO, positive controls or DMSO only was transferred to the assay plate by a pin tool station. The fluorescence intensity in the plates was measured using FDSS 7000EX kinetic plate reader with a filter set of Ex/Em=480/540 for 3 min at 1 sec intervals. Each test compound was measured at 15 concentrations and in triplicates.
In general terms: Calcium flux is commonly read through the fluorescence of an indicator in the cells.
For the compound `OCC(O)[C@@H](O)[C@H](O)[C@H](O)CO[C@H]1O[C@H](CO)[C@@H](O)[C@H](O)[C@H]1O` (stereo not given in full), the “activity change” value was 0.225%.
Regarding `FC(F)(F)C(F)(F)C(F)(F)C(F)(F)C(F)(F)C(F)(F)C(F)(F)C(F)(F)C(F)(F)C(F)(F)F`, the activity change was 0.129% [at 5.22 µM, active compounds read high].
Still for that read-out and setting: the same measure for `Cc1ccc(N(CC2=NCCN2)c2cccc(O)c2)cc1`: -1.86% [at 26.4 µM, active compounds read high].
As to `CCOC(=O)C(=O)OCC`, the “activity change” value is 1.89%.
The same measure, in the same setting: the same measure for `CCCS(=O)c1ccc2nc(NC(=O)OC)[nH]c2c1` (stereo not given): -1.28% [at 26.4 µM, active compounds read high]; for `Cc1c(Cl)cccc1[N+](=O)[O-]`: -1.88%; for `CC[C@@]1(O)C(=O)OCc2c1cc1n(c2=O)Cc2c-1nc1ccccc1c2/C=N/OC(C)(C)C`: 1.74% [at 26.4 µM, active compounds read high].
On to `COc1cc2nc(Cl)nc(N)c2cc1OC`, for which the “activity change” value was 0.412% [at 26.4 µM, active compounds read high].
On the same count and under the same terms, the same measure for `O=C(O)c1cc(Cl)cc([N+](=O)[O-])c1Cl`: -0.655%; for `CN[C@@H]1[C@H](O)[C@H](NC)[C@H]2O[C@@]3(O)C(=O)C[C@@H](C)O[C@H]3O[C@@H]2[C@H]1O`: 0.001% [at 26.4 µM, active compounds read high].
On the same count and under the same terms, in the case of `CCCCC(CC)COC(=O)CC#N` (stereo not given) it was -0.19%.
On the same count and under the same terms, in the case of `C=C(C)CCCC` it was -0.376%; in that of `S=c1[nH][nH]c(=S)s1`, -0.0745%; in that of `CN(C)CCOC1=Cc2ccccc2Sc2ccc(Cl)cc21`, 18.2% [at 26.4 µM, active compounds read high].
With `CCCCCC[C@@H](O)C/C=C\CCCCCCCC(=O)OCC(O)CO` (stereo not given in full), the “activity change” value was 3.8%.
`OC[C@@H](O)C(O)[C@@H](O)CO` (stereo not given in full): the “activity change” value is -0.0109%.
Regarding `Clc1cc(Cl)cc(Cl)c1`, the “activity change” value was 4.24%.
Take `CCCCCCCCCCCC(=O)NCCCN(C)C`: the Potency was 30.9 µM (active).
As for `CC(C)=CCC1=C(O)c2ccccc2C(=O)C1=O`, the “activity change” value was 0.321%.
On the same count and under the same terms, the same measure for `CCOC(=O)CC`: 0.514%.
Regarding `OCCCCCCO`, the “activity change” value is -0.642%.
The same measure, in the same setting: in the case of `CO[C@@]1(NC(=O)CSCC#N)C(=O)N2C(C(=O)O)=C(CSc3nnnn3C)CS[C@@H]21` it was -0.386% [at 26.4 µM, active compounds read high]; in that of `O=C(CCCN1CCN(c2ccccn2)CC1)c1ccc(F)cc1`, -0.254% [at 26.4 µM, active compounds read high]; in that of `CCN(CC)CCOc1ccc(C(O)(Cc2ccc(Cl)cc2)c2ccc(C)cc2)cc1` (stereo not given), 16.2% [at 26.4 µM, active compounds read high].
Same read-out and setting: the same measure for `CCOc1nc2cccc(C(=O)O)c2n1Cc1ccc(-c2ccccc2-c2nn[nH]n2)cc1`: -1.39% [at 26.4 µM, active compounds read high]; for `CC1=NS(=O)(=O)c2cc(Cl)ccc2N1`: -1.97% [at 26.4 µM, active compounds read high].
In the case of `O=S(=O)(O)CCO`, the “activity change” value was 0.718%.
Still for that read-out and setting: the same measure for `O=C(O)c1cc(N=Nc2ccc([N+](=O)[O-])cc2)ccc1O`: 0.0182%; for `CCOC(=O)CCCCCCCCC(=O)OCC`: 3.98%; for `O=[N+]([O-])c1c(Cl)cc(Cl)cc1Cl`: -0.97%.
Take `CN1C(=O)N(c2ccccc2Br)Cc2cnc(Nc3ccc4c(c3)OCC(CO)O4)nc21` (stereo not given): the “activity change” value was 5.04%.
The same measure, in the same setting: the same measure for `CC1OCCC1=O` (stereo not given): 1.14%; for `O=C(O)C(O)[C@H](O)[C@@H](O)[C@H](O)[C@H](O)CO` (stereo not given in full): 1.11%; for `CCN(O)CC`: 5.89%.
Consider `CC(=O)OCC(C)C`, for which the “activity change” value was 0.898%.
The same measure, in the same setting: in the case of `c1ccc2c(CC3=NCCN3)cccc2c1` it was -0.13% [at 26.4 µM, active compounds read high].
Same read-out and setting: the same measure for `CC(C(=O)O)c1ccc(C(=O)c2ccccc2)s1` (stereo not given): -1.66% [at 26.4 µM, active compounds read high]; for `CCCCCCCCCC=O`: -0.724%.
For `NS(=O)(=O)c1cc(C(=O)NN2C[C@H]3[C@H]4CCC(C4)[C@H]3C2)ccc1Cl`, the “activity change” value was -1.69% [at 26.4 µM, active compounds read high].
Regarding `Nc1ncnc(Nc2ccccc2)n1`, the “activity change” value is -0.879% [at 26.4 µM, active compounds read high].
